# Experimental data reported in PubChem BioAssay AID504434 (National Center for Advancing Translational Sciences (NCATS), 2011).
# Inconclusive results are not listed. Calls of active or inactive are those of the source. Calls follow the shape of the dose curve; as a rule, active = well fitted curve in the direction sought with a large enough effect; inconclusive = small, poorly fitted or top-dose-only effect, or effect the other way, or another doubt; inactive = no such curve, though single readings can be large or run the other way.
# Assay: Secondary Assay for lipid storage modulators: AML12 cell LDSA assay for probe SAR
# Conditions: AML12 lipid droplet accumulation, BODIPY 493/503 imaging, oleate
# Text: NIH Molecular Libraries Probe Production Centers Network [MLPCN] NIH Chemical Genomics Center [NCGC] MLPCN Grant: 1 R03 MH085686-01 Assay Submitter (PI): Beller, Mathias; Max-Planck-Institut fur Biophysikalische Chemie NCGC Assay Overview: Storing lipids as a reservoir for energy or the anabolism of elementary metabolites is a common feature of probably all cells and is conserved from bacteria to humans. The universal cellular lipid storage organelle is the so-called lipid storage droplet (LD). Although ubiquitous, LDs share a simple structure composed of a hydrophobic core that harbors the storage lipids, which is shielded by a droplet-specific phospholipid monolayer to which proteins are attached. The current model of LD biogenesis involves an incorporation of the lipid core into the membrane leaflets of the endoplasmic reticulum (ER) followed by a subsequent budding-like maturation of a LD, which ultimately pinches off. […]
# NCGC Assay Protocol Summary: The assay was performed with AML12 cells, using an oleic acid feeding protocol similar to the S3 assay. […] Fluorescence was detected by excitation of the fluorophores with a 488-nm laser on an Acumen Explorer (TTP Lab Tech). […] Cells were detected using channel 3 (575-640 nm) with 5-um width and 100-um depth filters. The ratio of the number of objects in PMT channel 2 over the number of objects in PMT channel 3 was also calculated. […]
smiles,measurement,value
CCC/C=C/C/C=C/C=C/C=N/NN=O,Potency,499 nM (active)
